Source: the supplement of paper PMC4022240
± gives the standard deviation.

Tests used:
Assay in all cases: peptide microarray binding signal (635 nm), min-max normalized on array (fraction of array maximum); higher = stronger binding
[1] = molecular target: T1, HaloTag-ATRX ADD domain (163-292)
T1 chain: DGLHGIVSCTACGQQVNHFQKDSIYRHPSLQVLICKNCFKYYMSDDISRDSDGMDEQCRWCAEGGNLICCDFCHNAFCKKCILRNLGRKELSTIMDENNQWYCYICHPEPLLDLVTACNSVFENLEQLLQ
Outline: (§1)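 Histone 13-mer peptide–cellulose conjugates were printed in triplicate on nitrocellulose with a Cy3 tracer, then blocked overnight at 4°C. Arrays were probed for 1 h at 4°C with biotin-labelled HaloTag reader fusions (10 nM to 1 μM) plus streptavidin-Alexa Fluor 647, or with rabbit histone antibodies (1:10,000 to 1:2,000) plus anti-rabbit Alexa 647. An Axon GenePix 4000B scanned 635 nm for signal and 532 nm for misprints. Binding signal is the triplicate-spot mean intensity, min-max scaled per library.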

[2] = molecular target: HaloTag-ING2 PHD (mouse Ing2 200-280)
Outline: as §1

[3] = molecular target: anti-H3K4me3 antibody ab8580
Outline: as §1

[4] = molecular target: anti-H3K9me3 antibody ab8898
Outline: as §1

[5] = peptide region: H3 20-32, peptide modifications: H3T22ph H3K23me1, binder concentration: 1:2,000 dilution
[6] = peptide region: H3 20-32, peptide modifications: H3T22ph H3K23me1, binder concentration: 1:10,000 dilution
[7] = peptide region: H3 20-32, peptide modifications: H3T22ph H3K23me2, binder concentration: 1:2,000 dilution
[8] = peptide region: H3 20-32, peptide modifications: H3T22ph H3K23me2, binder concentration: 1:10,000 dilution
[9] = peptide region: H3 20-32, peptide modifications: H3T22ph H3K23me3, binder concentration: 1:2,000 dilution
[10] = peptide region: H3 20-32, peptide modifications: H3T22ph H3K23me3, binder concentration: 1:10,000 dilution
[11] = peptide region: H3 20-32, peptide modifications: H3T22ph, binder concentration: 1:2,000 dilution
[12] = peptide region: H3 20-32, peptide modifications: H3T22ph, binder concentration: 1:10,000 dilution
[13] = peptide region: H3 30-42, peptide modifications: H3K36ac H3K37ac, binder concentration: 1:2,000 dilution
[14] = peptide region: H3 30-42, peptide modifications: H3K36ac H3K37ac, binder concentration: 1:10,000 dilution

**Q.** How did the “peptide microarray binding signal” value ([1]; peptide region: H3 20-32, peptide modifications: H3T22ph H3K23me1, binder concentration: 50 nM) turn out when LATKAARKSAPAT [H3 20-32 L A Tph Kme A A R K S A P A T] was run?
**A.** 0.012 ± 0.0014

**Q.** What about the “peptide microarray binding signal” value ([1]; peptide region: H3 20-32, peptide modifications: H3T22ph H3K23me1, binder concentration: 500 nM) of the same binder?
**A.** 0.0173 ± 0.0019

**Q.** And the “peptide microarray binding signal” value ([2]; peptide region: H3 20-32, peptide modifications: H3T22ph H3K23me1, binder concentration: 10 nM)?
**A.** 0.0223 ± 0.0014

**Q.** And the “peptide microarray binding signal” value ([2]; peptide region: H3 20-32, peptide modifications: H3T22ph H3K23me1, binder concentration: 100 nM)?
**A.** 0.0368 ± 0.0079

**Q.** What about the “peptide microarray binding signal” value [3, 5] of the same binder?
**A.** 0.00793 ± 0.0012

**Q.** And the “peptide microarray binding signal” value [3, 6]?
**A.** 0.0102 ± 0.0018

**Q.** What about the “peptide microarray binding signal” value [4, 5] of the same binder?
**A.** 0.00538 ± 0.00068

**Q.** What about the “peptide microarray binding signal” value [4, 6] of the same binder?
**A.** 0.003 ± 9.2e-05

**Q.** Which “peptide microarray binding signal” value ([1]; peptide region: H3 20-32, peptide modifications: H3T22ph H3K23me2, binder concentration: 50 nM) does the source give for LATKAARKSAPAT [H3 20-32 L A Tph Kme2 A A R K S A P A T] here?
**A.** 0.004921 ± 4.8e-05

**Q.** And the “peptide microarray binding signal” value ([1]; peptide region: H3 20-32, peptide modifications: H3T22ph H3K23me2, binder concentration: 500 nM)?
**A.** 0.00605 ± 0.00026

**Q.** And the “peptide microarray binding signal” value ([2]; peptide region: H3 20-32, peptide modifications: H3T22ph H3K23me2, binder concentration: 10 nM)?
**A.** 0.0107 ± 0.0003

**Q.** And the “peptide microarray binding signal” value ([2]; peptide region: H3 20-32, peptide modifications: H3T22ph H3K23me2, binder concentration: 100 nM)?
**A.** 0.00893 ± 0.00037

**Q.** What about the “peptide microarray binding signal” value [3, 7] of the same binder?
**A.** 0.00359 ± 3.6e-05

**Q.** And the “peptide microarray binding signal” value [3, 8]?
**A.** 0.00268 ± 0.00016

**Q.** And the “peptide microarray binding signal” value [4, 7]?
**A.** 0.00201 ± 8.1e-05

**Q.** And the “peptide microarray binding signal” value [4, 8]?
**A.** 0.00196 ± 1.8e-05

**Q.** What does the source list for LATKAARKSAPAT [H3 20-32 L A Tph Kme3 A A R K S A P A T]?
**A.** peptide microarray binding signal ([1]; peptide region: H3 20-32, peptide modifications: H3T22ph H3K23me3, binder concentration: 50 nM): 0.00577 ± 0.00039; peptide microarray binding signal ([1]; peptide region: H3 20-32, peptide modifications: H3T22ph H3K23me3, binder concentration: 500 nM): 0.0105 ± 0.00049; peptide microarray binding signal ([2]; peptide region: H3 20-32, peptide modifications: H3T22ph H3K23me3, binder concentration: 10 nM): 0.0219 ± 0.0024; peptide microarray binding signal ([2]; peptide region: H3 20-32, peptide modifications: H3T22ph H3K23me3, binder concentration: 100 nM): 0.026 ± 0.0027; peptide microarray binding signal [3, 9]: 0.0775 ± 0.0084; peptide microarray binding signal [3, 10]: 0.0633 ± 0.0092; peptide microarray binding signal [4, 9]: 0.0523 ± 0.0034; peptide microarray binding signal [4, 10]: 0.0244 ± 0.0027

**Q.** For LATKAARKSAPAT [H3 20-32 L A Tph K A A R K S A P A T], which “peptide microarray binding signal” value ([1]; peptide region: H3 20-32, peptide modifications: H3T22ph, binder concentration: 50 nM) is on record?
**A.** 0.00339 ± 3.7e-05

**Q.** What about the “peptide microarray binding signal” value ([1]; peptide region: H3 20-32, peptide modifications: H3T22ph, binder concentration: 500 nM) of the same binder?
**A.** 0.00638 ± 0.00025

**Q.** And the “peptide microarray binding signal” value ([2]; peptide region: H3 20-32, peptide modifications: H3T22ph, binder concentration: 10 nM)?
**A.** 0.0046 ± 6.2e-05

**Q.** What about the “peptide microarray binding signal” value ([2]; peptide region: H3 20-32, peptide modifications: H3T22ph, binder concentration: 100 nM) of the same binder?
**A.** 0.00772 ± 0.00064

**Q.** What about the “peptide microarray binding signal” value [3, 11] of the same binder?
**A.** 0.001548 ± 1.2e-05

**Q.** And the “peptide microarray binding signal” value [3, 12]?
**A.** 0.00194 ± 3.1e-05

**Q.** And the “peptide microarray binding signal” value [4, 11]?
**A.** 0.00068 ± 2.1e-05

**Q.** And the “peptide microarray binding signal” value [4, 12]?
**A.** 0.00115 ± 2e-05

**Q.** What does the source list for PATGGVKKPHRYR [H3 30-42 P A T G G V Kac Kac P H R Y R]?
**A.** peptide microarray binding signal ([1]; peptide region: H3 30-42, peptide modifications: H3K36ac H3K37ac, binder concentration: 50 nM): 0.00357 ± 6.3e-05; peptide microarray binding signal ([1]; peptide region: H3 30-42, peptide modifications: H3K36ac H3K37ac, binder concentration: 500 nM): 0.00462 ± 8.3e-05; peptide microarray binding signal ([2]; peptide region: H3 30-42, peptide modifications: H3K36ac H3K37ac, binder concentration: 10 nM): 0.00489 ± 0.00017; peptide microarray binding signal ([2]; peptide region: H3 30-42, peptide modifications: H3K36ac H3K37ac, binder concentration: 100 nM): 0.00539 ± 0.00019; peptide microarray binding signal [3, 13]: 0.00264 ± 0.00042; peptide microarray binding signal [3, 14]: 0.003024 ± 2.6e-05; peptide microarray binding signal [4, 13]: 0.00427 ± 0.00042; peptide microarray binding signal [4, 14]: 0.00271 ± 0.00018
